Measured values reported in PubChem BioAssay AID504863 (Sanford-Burnham Center for Chemical Genomics, 2011).
Some of the results follow. Values without a mark were called inactive.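 Rule for the calls: active = inhibition averaging 50% or more, tested at 20 µM; inactive = the rest.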

System: diaphorase (Clostridium kluyveri)
Experiment: C. kluyveri diaphorase inhibition, resazurin coupling – biochemical, fluorescence intensity, 30 µM NADPH, counter-screen for P. falciparum G6PD inhibitor project, confirmation (AID 504863);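 note: 0% = DMSO with enzyme and 100% = DMSO wells lacking diaphorase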
Details: Diaphorase/resazurin coupled assay, resorufin fluorescence, at 20 µM, active compounds read high

Question: How did the inhibition turn out when `O=C1NC(=O)N(c2ccccc2)C(=O)/C1=C/c1ccc([N+](=O)[O-])s1` was run?
Answer: 20.5%
